According to PubChem BioAssay (EPA / NIEHS):
Where “and” joins values, the source holds several entries; their conditions need not be identical. Identical values can stand only once. Some structures have more than one record in an assay (separate samples or runs), and their calls can disagree. Calls of active or inactive are those of the source. The calls were made as follows: active = hit-call score of the fitted dose curve at least 0.9, where 1 is the maximum; inactive = score below 0.9.

Experiments:
[1] = ATG_CRE_CIS: Attagene CIS-FACTORIAL HepG2 Assay for human cAMP Responsive Element (CRE) binding protein 3 (AID 2282926); settings: HepG2 CRE cis-reporter, Attagene multiplexed mRNA; actives raise or lower the signal
Summary of the method: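 Readout: fluorescently labelled reporter transcripts resolved by capillary electrophoresis after RT-PCR, taken 24 h post-dosing in transfected HepG2. Endogenous transcription factor activity drives each cis-element reporter; gain or loss of signal fitted relative to DMSO control.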

[2] = biological target: CCAAT/enhancer-binding protein beta (Homo sapiens) (UniProt P17676); assay: ATG_C_EBP_CIS: Attagene CIS-FACTORIAL HepG2 Assay for human CCAAT/Enhancer Binding Protein (C/EBP) beta (AID 2282927); settings: HepG2 Attagene cis-factorial transcription factor reporter; actives raise or lower the signal
Sequence of CCAAT/enhancer-binding protein beta (Homo sapiens) (P17676 whole entry, looked up): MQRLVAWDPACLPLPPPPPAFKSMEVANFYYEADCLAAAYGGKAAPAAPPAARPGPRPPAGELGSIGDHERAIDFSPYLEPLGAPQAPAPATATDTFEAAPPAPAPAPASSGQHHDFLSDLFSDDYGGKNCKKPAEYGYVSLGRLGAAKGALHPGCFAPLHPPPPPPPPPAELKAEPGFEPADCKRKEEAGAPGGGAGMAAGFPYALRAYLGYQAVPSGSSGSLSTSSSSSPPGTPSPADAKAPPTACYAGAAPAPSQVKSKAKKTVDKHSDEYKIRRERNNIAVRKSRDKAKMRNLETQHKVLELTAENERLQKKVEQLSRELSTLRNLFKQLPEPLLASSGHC
Summary of the method: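 Following a 24 h incubation with test chemical, transfected HepG2 cells yielded RNA whose reporter transcripts were quantified by RT-PCR and fluorescent capillary electrophoresis, with DMSO serving as baseline for bidirectional fitting.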

[3] = ATG_CMV_CIS: Attagene CIS-FACTORIAL HepG2 Assay for human CMV (Internal Marker) (AID 2282928); settings: HepG2 CMV promoter reporter, transcription factor profiling; actives raise or lower the signal;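 also: endpoint acts as a background internal control marker rather than a target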
Summary of the method: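 Reporter transcripts from transfected HepG2 cells are isolated after 24 h of chemical dosing, reverse-transcribed and amplified. Fragments labeled with 6-FAM are cut with HpaI and quantified by capillary electrophoresis; DMSO defines baseline.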

[4] = ATG_DR4_LXR_CIS: Attagene CIS-FACTORIAL HepG2 Assay for human Liver X Receptor (LXR), DR4 submotif (AID 2282929); settings: HepG2 Attagene DR4 cis-reporter, mRNA transcription; actives raise or lower the signal
Summary of the method: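 HepG2 cells transiently transfected with cis-promoter-driven multiplexed reporter units (DR4 element) were dosed for 24 h. Reporter mRNA was quantified by RT-PCR, fluorescent primer extension, HpaI digestion and capillary electrophoresis; bidirectional fitting versus DMSO baseline.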

[5] = biological target: Aryl hydrocarbon receptor (Homo sapiens) (UniProt P35869); assay: ATG_Ahr_CIS: Attagene CIS-FACTORIAL HepG2 Assay for human Aryl Hydrocarbon Receptor (Ahr) (AID 2282930); settings: HepG2 AhR cis-factorial reporter transcription; actives raise or lower the signal
Sequence of Aryl hydrocarbon receptor (Homo sapiens) (P35869 whole entry, looked up): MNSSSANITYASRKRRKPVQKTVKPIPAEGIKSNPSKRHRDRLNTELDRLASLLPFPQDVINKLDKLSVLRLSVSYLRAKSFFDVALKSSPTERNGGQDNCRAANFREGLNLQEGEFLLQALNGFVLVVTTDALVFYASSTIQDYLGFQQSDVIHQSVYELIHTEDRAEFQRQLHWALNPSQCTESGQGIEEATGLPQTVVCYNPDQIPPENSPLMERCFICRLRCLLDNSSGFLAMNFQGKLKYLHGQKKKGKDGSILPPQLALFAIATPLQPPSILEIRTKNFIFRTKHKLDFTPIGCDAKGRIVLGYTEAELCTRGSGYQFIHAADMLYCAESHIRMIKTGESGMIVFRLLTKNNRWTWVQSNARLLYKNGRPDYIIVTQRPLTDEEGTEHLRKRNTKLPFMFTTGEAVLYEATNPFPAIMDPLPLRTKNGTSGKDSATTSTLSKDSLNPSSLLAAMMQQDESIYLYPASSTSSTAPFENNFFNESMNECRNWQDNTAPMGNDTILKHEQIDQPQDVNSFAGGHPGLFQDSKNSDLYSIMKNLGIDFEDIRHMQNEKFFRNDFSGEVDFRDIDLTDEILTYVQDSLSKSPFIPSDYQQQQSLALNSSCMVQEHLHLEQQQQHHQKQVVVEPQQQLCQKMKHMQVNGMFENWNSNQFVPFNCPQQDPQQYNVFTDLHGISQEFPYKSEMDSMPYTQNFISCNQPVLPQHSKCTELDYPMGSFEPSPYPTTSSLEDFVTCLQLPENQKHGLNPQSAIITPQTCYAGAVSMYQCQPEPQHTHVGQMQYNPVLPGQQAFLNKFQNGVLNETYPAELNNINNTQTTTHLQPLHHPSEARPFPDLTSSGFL
Summary of the method: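 Values derive from bidirectional fitting against DMSO negative control. Underlying signal: cis-element reporter mRNA in transiently transfected HepG2, harvested 24 h post-dose and measured by RT-PCR plus capillary electrophoresis.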

[6] = ATG_AP_1_CIS: Attagene CIS-FACTORIAL HepG2 Assay for human Activator Protein 1 (AP-1) (AID 2282931); settings: HepG2 Attagene cis-factorial AP-1 reporter mRNA; actives raise or lower the signal
Summary of the method: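 HepG2 cells transiently transfected with cis-element-driven multiplex reporter units; 24 h compound exposure. Reporter mRNA quantified by RT-PCR, FAM-labelled fragments resolved by capillary electrophoresis; bidirectional fit versus DMSO baseline.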

[7] = ATG_BRE_CIS: Attagene CIS-FACTORIAL HepG2 Assay for human Bone Morphogenetic Protein (BMP) Response Element (BRE) (AID 2282933); settings: HepG2 BMP response element reporter, Attagene transcription factor profiling; actives raise or lower the signal
Summary of the method: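 Endogenous transcription factor activity read in transiently transfected HepG2 cells after 24 h chemical exposure. Bidirectional curve fitting against DMSO; readout is reporter transcript level by RT-PCR with capillary electrophoresis of labelled products.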

[8] = biological target: Retinoic acid receptor alpha (Homo sapiens) (UniProt P10276); assay: ATG_DR5_RAR_CIS: Attagene CIS-FACTORIAL HepG2 Assay for human Retinoic Acid Receptor Alpha (RARE), DR5 submotif (AID 2282934); settings: HepG2 Attagene cis-factorial RARE DR5 reporter, mRNA; actives raise or lower the signal;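 as to AC50: reporter responds to endogenous RAR alpha beta and gamma in HepG2 not RARA alone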
Sequence of Retinoic acid receptor alpha (Homo sapiens) (P10276 whole entry, looked up): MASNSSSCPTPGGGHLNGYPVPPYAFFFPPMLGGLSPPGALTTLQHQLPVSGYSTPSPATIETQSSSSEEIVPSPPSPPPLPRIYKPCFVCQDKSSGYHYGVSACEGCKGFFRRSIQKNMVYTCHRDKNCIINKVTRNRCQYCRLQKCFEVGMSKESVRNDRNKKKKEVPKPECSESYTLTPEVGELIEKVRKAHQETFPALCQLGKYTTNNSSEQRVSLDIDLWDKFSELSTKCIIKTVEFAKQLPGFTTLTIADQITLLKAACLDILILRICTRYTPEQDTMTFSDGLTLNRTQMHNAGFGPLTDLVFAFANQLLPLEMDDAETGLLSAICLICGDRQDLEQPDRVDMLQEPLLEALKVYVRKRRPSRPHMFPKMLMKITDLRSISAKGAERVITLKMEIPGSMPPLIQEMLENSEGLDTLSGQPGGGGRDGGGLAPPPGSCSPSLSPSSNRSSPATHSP
Summary of the method: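 Endpoint fitted in both directions relative to DMSO as negative control. It reflects DR5 cis-element reporter mRNA induction in transiently transfected HepG2 cells, measured 24 h after dosing through RT-PCR and fluorescent capillary electrophoresis.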

[9] = biological target: Transcription factor E2F1 (Homo sapiens) (UniProt Q01094); assay: ATG_E2F_CIS: Attagene CIS-FACTORIAL HepG2 Assay for human E2F Transcription Factor 1 (AID 2282935); settings: HepG2 Attagene cis-reporter, E2F reporter RNA transcripts; actives raise or lower the signal
Sequence of Transcription factor E2F1 (Homo sapiens) (Q01094 whole entry, looked up): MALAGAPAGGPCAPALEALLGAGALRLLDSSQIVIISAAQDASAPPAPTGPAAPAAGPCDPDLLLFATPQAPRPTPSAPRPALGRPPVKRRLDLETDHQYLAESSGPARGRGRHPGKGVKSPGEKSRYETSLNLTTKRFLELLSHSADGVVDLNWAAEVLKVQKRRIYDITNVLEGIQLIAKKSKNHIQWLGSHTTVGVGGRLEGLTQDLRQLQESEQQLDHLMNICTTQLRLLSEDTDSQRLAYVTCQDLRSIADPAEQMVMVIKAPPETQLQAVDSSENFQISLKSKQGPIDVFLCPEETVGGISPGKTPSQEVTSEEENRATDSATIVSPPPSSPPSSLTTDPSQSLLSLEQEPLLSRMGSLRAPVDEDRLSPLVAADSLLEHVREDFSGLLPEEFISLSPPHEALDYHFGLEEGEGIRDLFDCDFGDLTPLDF
Summary of the method: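 First, HepG2 cells were transfected with reporter transcription units. Next, they were dosed for 24 h. Then RNA was isolated, converted to cDNA, PCR-amplified, FAM-labeled, HpaI-digested and analyzed by capillary electrophoresis.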

[10] = ATG_E_Box_CIS: Attagene CIS-FACTORIAL HepG2 Assay for human Enhancer Box (E-box) (AID 2282936); settings: HepG2 E-box cis-reporter transcription, actives raise or lower the signal
Summary of the method: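 Endogenous transcription factor activity was sensed in human HepG2 liver cells through transfected cis-promoter reporter units. After 24 h of dosing, total RNA was reverse-transcribed and reporter cDNA resolved by capillary electrophoresis.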

[11] = ATG_EGR_CIS: Attagene CIS-FACTORIAL HepG2 Assay for human Early Growth Response 1 (EGR1) (AID 2282938); settings: HepG2 Attagene CIS-FACTORIAL EGR reporter mRNA; actives raise or lower the signal
Summary of the method: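 HepG2 cells transiently transfected with cis-promoter-driven multiplexed reporter transcription units; reporter mRNA measured 24 h after compound dosing by RT-PCR, 6-FAM primer extension, HpaI digestion and capillary electrophoresis. Bidirectional fit versus DMSO baseline.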

[12] = ATG_M_19_CIS: Attagene CIS-FACTORIAL HepG2 Assay for M19 Transcription Factor (Internal Marker) (AID 2282939); settings: HepG2 Attagene CIS-FACTORIAL M19 internal marker reporter; actives raise or lower the signal
Summary of the method: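 Internal marker readout, fitted in both directions against DMSO, from HepG2 cells carrying transfected cis-element reporter constructs; RT-PCR and capillary electrophoresis of reporter mRNA after 24 h exposure.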

[13] = ATG_ERE_CIS: Attagene CIS-FACTORIAL HepG2 Assay for Estrogen Response Element (ERE) (AID 2282940); settings: HepG2 ERE cis-reporter, Attagene RNA transcript; actives raise or lower the signal
Summary of the method: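 After 24 h compound treatment, RNA from transfected HepG2 cells was reverse-transcribed, reporter cDNA PCR-amplified, FAM-labelled, HpaI-cut and resolved by capillary electrophoresis. ERE-driven cis reporter transcripts reflect endogenous factors; gain or loss scored against DMSO.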

[14] = ATG_Ets_CIS: Attagene CIS-FACTORIAL HepG2 Assay for human Erythroblast Transformation Specific (ETS) (AID 2282941); settings: HepG2 ETS cis-reporter transcription, actives raise or lower the signal
Summary of the method: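 Bidirectional fit versus DMSO of reporter mRNA signal, detected by RT-PCR and capillary electrophoresis in HepG2 cells transiently transfected with cis-element reporters and dosed 24 h.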

[15] = biological target: Hepatocyte nuclear factor 3-beta (Homo sapiens) (UniProt Q9Y261); assay: ATG_FoxA2_CIS: Attagene CIS-FACTORIAL HepG2 Assay for human Forkhead box A2 (FOXA2) (AID 2282942); settings: HepG2 cis-reporter transcription factor activity, 24 h; actives raise or lower the signal
Sequence of Hepatocyte nuclear factor 3-beta (Homo sapiens) (Q9Y261 whole entry, looked up): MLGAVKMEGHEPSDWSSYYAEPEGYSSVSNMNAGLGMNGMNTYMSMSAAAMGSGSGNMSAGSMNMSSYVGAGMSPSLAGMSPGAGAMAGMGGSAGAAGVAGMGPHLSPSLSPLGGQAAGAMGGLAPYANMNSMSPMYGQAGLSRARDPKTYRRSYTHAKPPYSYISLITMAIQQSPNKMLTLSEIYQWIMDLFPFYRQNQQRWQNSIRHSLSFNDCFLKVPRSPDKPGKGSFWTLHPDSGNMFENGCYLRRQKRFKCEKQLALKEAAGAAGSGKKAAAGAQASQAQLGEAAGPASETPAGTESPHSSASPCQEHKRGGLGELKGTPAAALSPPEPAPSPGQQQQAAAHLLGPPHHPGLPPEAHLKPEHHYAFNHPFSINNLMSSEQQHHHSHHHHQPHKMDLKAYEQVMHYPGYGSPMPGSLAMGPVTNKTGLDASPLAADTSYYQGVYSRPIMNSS
Summary of the method: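 HepG2 cells transiently transfected with multiple cis-regulated reporter transcription units, dosed for 24 h. Reporter mRNA measured by RT-PCR, 6-FAM labelling, HpaI digestion and capillary electrophoresis; bidirectional fitting against DMSO baseline.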

[16] = ATG_FoxO_CIS: Attagene CIS-FACTORIAL HepG2 Assay for human Forkhead box O (FoxO) (AID 2282943); settings: HepG2 Attagene cis-reporter, FoxO element, mRNA; actives raise or lower the signal
Summary of the method: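 Values reflect reporter mRNA induction or loss in HepG2 cells 24 h post-dosing, fitted bidirectionally with DMSO as negative control and baseline. Detection used RT-PCR and fluorescence capillary electrophoresis.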

[17] = ATG_GATA_CIS: Attagene CIS-FACTORIAL HepG2 Assay for human GATA Binding Protein (AID 2282944); settings: HepG2 GATA cis-element reporter, Attagene multiplex mRNA; actives raise or lower the signal
Summary of the method: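 Reporter transcripts from a GATA cis-regulated unit, among multiplexed reporters in transfected HepG2 cells, were measured by RT-PCR with capillary electrophoresis after 24 h dosing. Induction or loss scored relative to DMSO.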

[18] = ATG_M_61_CIS: Attagene CIS-FACTORIAL HepG2 Assay for M61 Transcription Factor (Internal Marker) (AID 2282937); settings: HepG2 Attagene CIS-FACTORIAL M61 internal marker reporter; actives raise or lower the signal
Summary of the method: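 HepG2 cells transiently transfected with cis-element-driven multiple reporter transcription units, dosed for 24 h. Reporter mRNA measured by RT-PCR, 6-FAM primer-extension labelling, HpaI digestion and capillary electrophoresis; bidirectional fit versus DMSO baseline.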

[19] = ATG_AP_2_CIS: Attagene CIS-FACTORIAL HepG2 Assay for human Activator Protein 2 (AP-2) (AID 2282932); settings: HepG2 AP-2 cis-reporter, Attagene transcription factor profiling; actives raise or lower the signal
Summary of the method: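 Cells (HepG2) transfected with promoter-driven reporter constructs, treated 24 h. Total RNA reverse-transcribed, reporter cDNA PCR-amplified, FAM-labelled by primer extension, digested, resolved by capillary electrophoresis. Activity fitted both directions versus DMSO.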

[20] = ATG_GLI_CIS: Attagene CIS-FACTORIAL HepG2 Assay for human Zinc Finger Protein GLI1 (AID 2282945); settings: HepG2, Attagene cis-factorial reporter mRNA, GLI element; actives raise or lower the signal
Summary of the method: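 HepG2 cells transiently transfected with cis-promoter multiplexed reporter units report endogenous transcription factor activity. After 24 h chemical exposure, reporter mRNA was quantified by RT-PCR, 6-FAM labelling, HpaI digestion and capillary electrophoresis, with bidirectional fitting against DMSO.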

Measured: AC50

Cn1sc(Cl)cc1=O
active: [5] 67.3 µM
not listed: [18] | [19] | [20]
inactive: all other assays above

Cc1cc(Cl)ccc1O[C@H](C)C(=O)O
not listed: [12] | [19] | [20]
inactive: all other assays above

O=C(NCO)NCO
active: [13] 54.5 µM
not listed: [8] | [12] | [18]
inactive: all other assays above

COc1cc(-c2ccc(N)c(OC)c2)ccc1N
active: [1] 31 µM and 29.3 µM | [2] 14.8 µM and 36.5 µM | [3] 10.5 µM and 27.8 µM | [8] 2.98 µM and 19.8 µM | [10] 43.2 µM | [11] 27.9 µM | [14] 100 µM
inactive: [4] | [6] | [19] | [7] | [9] | [10] | [18] | [11] | [12] | [14] | [15] | [16] | [17] | [20]

CC(C)c1ccc(CO)cc1
not listed: [5] | [19]
inactive: all other assays above
